We go through 29 compounds from PubChem BioAssay (Tox21).

Inconclusive results are not listed. The source made the active and inactive calls. Unless noted, calls come from the whole dose curve; as a rule, active = well fitted curve in the direction sought with a large enough effect in the repeat runs; inconclusive = weak or mixed curves; inactive = no such curve, though single readings can be large; an effect the other way counts as inactive or inconclusive.

The nature of assay [1]: qHTS assay to identify small molecule antagonists of the glucocorticoid receptor (GR) signaling pathway - cell viability counter screen (AID 720693). Note: nearly all actives have a fitted effect of over 55% in size. Note: potency is the fitted concentration of half-maximal effect. For orientation: Quantitative high-throughput screening tests each substance at several concentrations.
Assay [2] is described as follows: qHTS assay for identifying genotoxic compounds that show differential cytotoxicity against isogenic chicken DT40 cell lines with known DNA damage response pathways - wild type cell line (AID 743012). Note: nearly all actives have a fitted effect of over 60% in size. Note: potency is the fitted concentration of half-maximal effect. Summed up: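 Cells (DT40 wild type, 300/well) are treated with DMSO-dissolved compounds after a ~0.5 h pre-incubation and kept 40 h at 37 C/5% CO2. Viability is then measured by CellTiter-Glo luminescence following 30 min at room temperature.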

The nature of assay [3]: qHTS assay for identifying genotoxic compounds that show differential cytotoxicity against isogenic chicken DT40 cell lines with known DNA damage response pathways - Rad54/Ku70 mutant cell line (AID 743015). Note: nearly all actives have a fitted effect of over 60% in size. Note: potency is the fitted concentration of half-maximal effect.
A short description of assay [4]: qHTS assay to identify small molecule antagonists of the androgen receptor (AR) signaling pathway - cell viability counter screen (AID 743033; note: nearly all actives have a fitted effect of over 45% in size; note: potency is the fitted concentration of half-maximal effect).
Assay [5] has as its target Androgen receptor (Homo sapiens) (UniProt P10275). The assay can be described thus: qHTS assay to identify small molecule agonists of the androgen receptor (AR) signaling pathway (AID 743036; active = well fitted activation curve with a large enough effect in the signal ratio in the repeat runs, with a control signal flat, not every such curve was filed as active; the % refers to the signal ratio). The method in brief: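 Fluorescence from a beta-lactamase FRET substrate served as read-out in AR-UAS-bla GripTite HEK293 cells. Cells were treated with DMSO-dissolved compounds for 16 h at 37C, then with LiveBLAzer B/G substrate for 2 h at room temperature.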

Assay [6] has the same target. The assay can be described thus: qHTS assay to identify small molecule agonists of the androgen receptor (AR) signaling pathway using the MDA cell line (AID 743040; note: nearly all actives have a fitted effect of over 20% in size). Summed up: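 MDA-kb2 breast carcinoma cells carrying MMTV-luciferase (responsive to AR and GR), plated 5 h then treated 16 h with compounds at 37C, 0% CO2. Read-out was ONE-Glo luminescence after 30 min at room temperature.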

The nature of assay [7]: qHTS assay to identify small molecule antagonists of the androgen receptor (AR) signaling pathway using the MDA cell line - cell viability counter screen (AID 743041; note: nearly all actives have a fitted effect of over 45% in size; note: potency is the fitted concentration of half-maximal effect). The method in brief:
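MDA-kb2 AR-luc cells (MMTV-luciferase, AR/GR responsive) treated with compounds plus R1881 agonist for 16 h at 37C. CellTiter-Fluor added at 15.5 h; fluorescence read after 30 min in the same wells.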

The target of assay [8] is Androgen receptor (Homo sapiens) (UniProt P10275). Put plainly: qHTS assay to identify small molecule antagonists of the androgen receptor (AR) signaling pathway using the MDA cell line (AID 743042; note: nearly all actives have a fitted effect of over 55% in size; note: potency is the fitted concentration of half-maximal effect). The method in brief: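 MDA-kb2 breast carcinoma cells carrying MMTV-luciferase (AR/GR responsive) were co-treated with compounds and the agonist R1881 for 16 h at 37C. Inhibition read as ONE-Glo luminescence; CellTiter-Fluor fluorescence measured in parallel for cytotoxicity.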
Androgen receptor (Homo sapiens), sequence (P10275 whole entry, looked up): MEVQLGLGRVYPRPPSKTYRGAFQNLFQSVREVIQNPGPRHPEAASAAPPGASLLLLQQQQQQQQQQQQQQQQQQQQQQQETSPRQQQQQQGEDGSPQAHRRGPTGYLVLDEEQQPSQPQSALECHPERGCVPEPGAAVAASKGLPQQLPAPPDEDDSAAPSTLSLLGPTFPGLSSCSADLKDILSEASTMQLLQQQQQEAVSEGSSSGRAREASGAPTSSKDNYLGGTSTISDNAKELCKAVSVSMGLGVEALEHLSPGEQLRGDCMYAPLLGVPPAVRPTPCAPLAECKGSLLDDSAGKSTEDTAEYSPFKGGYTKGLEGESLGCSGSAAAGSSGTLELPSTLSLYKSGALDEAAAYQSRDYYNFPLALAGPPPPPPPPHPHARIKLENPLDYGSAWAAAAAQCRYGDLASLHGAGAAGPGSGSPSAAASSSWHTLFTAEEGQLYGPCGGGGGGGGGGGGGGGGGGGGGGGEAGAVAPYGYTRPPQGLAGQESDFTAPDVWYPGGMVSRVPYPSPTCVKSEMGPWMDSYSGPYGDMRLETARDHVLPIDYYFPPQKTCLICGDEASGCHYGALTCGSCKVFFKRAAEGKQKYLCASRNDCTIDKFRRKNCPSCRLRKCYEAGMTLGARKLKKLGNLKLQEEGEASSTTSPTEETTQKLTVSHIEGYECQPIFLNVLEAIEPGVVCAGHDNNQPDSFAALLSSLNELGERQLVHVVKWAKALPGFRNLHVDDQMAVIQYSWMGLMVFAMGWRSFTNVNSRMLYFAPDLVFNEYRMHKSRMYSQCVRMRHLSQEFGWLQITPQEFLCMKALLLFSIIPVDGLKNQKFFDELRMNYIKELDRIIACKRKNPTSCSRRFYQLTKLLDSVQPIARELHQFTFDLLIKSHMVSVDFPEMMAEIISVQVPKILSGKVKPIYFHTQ

The nature of assay [9]: qHTS assay to identify small molecule antagonists of the thyroid receptor (TR) signaling pathway - cell viability counter screen (AID 743064). Note: nearly all actives have a fitted effect of over 50% in size. Note: potency is the fitted concentration of half-maximal effect. The method in brief:
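Fluorescence from CellTiter-Fluor, added after 23.5 h exposure at 37 °C, reported viability of GH3.TRE-Luc cells co-treated with compound and 1 nM T3. Measured in the same wells as the luciferase TR readout.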

A short description of assay [10]: qHTS assay for identifying genotoxic compounds that show differential cytotoxicity against isogenic chicken DT40 cell lines with known DNA damage response pathways - Rev3 mutant cell line (AID 743014). Note: nearly all actives have a fitted effect of over 55% in size. Note: potency is the fitted concentration of half-maximal effect.

Turning to `CC/C=C1/OC(=O)c2ccccc21`, the Potency entry in assay [1], in [2], in assay [3], in assay [4], in assay [7] and in assay [8] was “inactive” in each case. The Potency result in assay [9] is “inactive”. Besides, the outcome in assay [5] and in assay [6] was inactive.
Regarding `O=C1Cc2ccccc2N1c1c(Cl)cccc1Cl`, the Potency entry in assay [1], in assay [7] and in [9] was “inactive” each time. The figures for the Potency in assay [2], in assay [3] and in assay [8] were 24.3 µM (active), 27.3 µM (active) and 61.1 µM (active), respectively. Also, the call in assay [6] was inactive.
Consider `CCCCCCNC(=O)n1cc(F)c(=O)[nH]c1=O`, for which the Potency result in assay [1] and in assay [7] was “inactive” throughout. Further, the figures for the Potency in [2], in [3] and in [9] were 8.41 µM (active), 11.9 µM (active) and 10.6 µM (active), respectively.
As for `O=C(O)CCc1nc(-c2ccccc2)c(-c2ccccc2)o1`, the Potency result in [1], in assay [2], in assay [3], in assay [4] and in assay [7] was “inactive” each time.
In the case of `CCCCCCCCN`, the Potency entry in assay [1], in [2], in assay [3], in assay [4], in assay [7] and in assay [9] was “inactive” in each case.
For `COc1cc(C(=O)NCCCCCC(=O)O)cc(OC)c1OC`, the Potency result in [1], in assay [2], in assay [3], in assay [4], in assay [7] and in [9] was “inactive” throughout.
As to `CC[C@]1(O)C[C@H]2CN(CCc3c([nH]c4ccccc34)[C@@](C(=O)OC)(c3cc4c(cc3OC)N(C=O)[C@H]3[C@@](O)(C(=O)OC)[C@H](OC(C)=O)[C@]5(CC)C=CCN6CC[C@]43[C@@H]65)C2)C1`, the Potency entry in assay [1], in assay [4], in assay [7] and in assay [8] was “inactive” in each case. Also, the Potency in assay [2] was 0.0075 µM (active); in [3], 0.0106 µM (active); in assay [9], 0.106 µM (active). Further, the outcome in [6] was inactive.
Consider `C=C1c2cccc(O)c2C(O)=C2C(=O)[C@]3(O)C(O)=C(C(N)=O)C(=O)[C@@H](N(C)C)[C@@H]3[C@@H](O)[C@H]12`, for which the Potency result in assay [1], in [2], in [3], in assay [4], in assay [7] and in assay [9] was “inactive” in each case.
As to `CC(C)(O)c1ccc(CNC(=O)c2cccnc2Oc2ccc3nonc3c2)cc1`, the Potency result in [1], in assay [7] and in assay [9] was “inactive” throughout. Also, the results for the Potency in assay [2], in [10] and in [3] were 61.1 µM (active), 68.6 µM (active) and 61.1 µM (active), respectively.
As for `NNC(=O)CP(=O)(c1ccccc1)c1ccccc1`, the Potency result in assay [1], in [2], in assay [3], in assay [4] and in [9] was “inactive” throughout.
Turning to `C1COC1`, the Potency entry in assay [1], in assay [2], in assay [3], in assay [4], in assay [7] and in assay [8] was “inactive” each time. Moreover, the compound was called inactive in assay [5].
In the case of `O=c1[nH]c2ccc(Cl)cc2o1`, the Potency result in assay [1], in [2], in assay [3], in [4], in assay [7] and in [9] was “inactive” each time.
Regarding `Cc1ccc2c(Br)cc(Br)c(O)c2n1`, the Potency entry in [1], in assay [4] and in assay [7] was “inactive” in each case. Also, the Potency was 7.5 µM (active) in [2], 8.41 µM (active) in assay [3] and 26.6 µM (active) in assay [9].
For `C=C1C[C@@]23CC[C@H]4[C@@](C)(CCC[C@@]4(C)C(=O)O[C@@H]4O[C@H](CO)[C@@H](O)[C@H](O)[C@H]4O)[C@@H]2CC[C@]1(O[C@@H]1O[C@H](CO)[C@@H](O)[C@H](O[C@@H]2O[C@H](CO)[C@@H](O)[C@H](O)[C@H]2O)[C@H]1O[C@@H]1O[C@H](CO)[C@@H](O)[C@H](O)[C@H]1O)C3`, the Potency result in assay [1], in assay [2], in [3], in assay [4], in assay [7] and in [8] was “inactive” each time. Also, the Potency entry in assay [9] was “inactive”. The compound was called inactive in assay [5] and in assay [6].
For `FC(F)(F)c1ccccc1Cl`, the Potency result in [1], in [2], in assay [3], in assay [4] and in assay [7] was “inactive” in each case.
Consider `O=C1C(=O)c2ccccc2C(O)=C1C1CCC(c2ccc(Cl)cc2)CC1` (configuration not stated), for which the Potency result in [1], in assay [10], in assay [4] and in assay [7] was “inactive” each time. In addition, the Potency in assay [2] was 5.07 µM (active).
In the case of `CCC(=O)OC`, the Potency entry in [1], in [2], in assay [3], in assay [4], in assay [7] and in [8] was “inactive” in each case. In [9], the Potency entry was “inactive”. The result in assay [5] and in [6] was inactive.
As to `CN(C)CCC=C1c2ccccc2C=Cc2ccccc21`, the Potency result in [1] and in assay [7] was “inactive” in each case. Besides, the Potency in assay [2] is 8.41 µM (active); in assay [10] it was 8.41 µM (active); in assay [3], 10.6 µM (active); in [9], 15 µM (active).
As to `CC(=O)Nc1cc(S(=O)(=O)O)cc2cc(S(=O)(=O)O)c(N=Nc3ccccc3)c(O)c12`, the Potency entry in assay [1], in [2], in [3], in assay [4] and in assay [7] was “inactive” each time.
As to `O=c1c(O)c(-c2ccc(O)cc2)oc2cc(O)cc(O)c12`, the Potency entry in assay [1], in [4] and in assay [7] was “inactive” each time. Moreover, the Potency is 32.8 µM (active) in assay [2] and 36.8 µM (active) in assay [3].
Regarding `CC(O)c1ccccc1` (configuration not stated), the Potency result in assay [1], in [2], in assay [3], in assay [4] and in assay [9] was “inactive” throughout.
Turning to `Cc1ccc(CO)cc1`, the Potency result in [1], in assay [2], in assay [3], in assay [4], in assay [7] and in [9] was “inactive” throughout.
For the compound `CCCCCCCCCI`, the Potency entry in assay [1], in assay [2], in [3], in assay [4], in assay [7] and in assay [9] was “inactive” each time.
Turning to `CC(=O)[C@H]1[C@H](C#N)C[C@H]2[C@@H]3CC=C4C[C@@H](O)CC[C@]4(C)[C@H]3CC[C@@]21C`, the Potency result in assay [1], in assay [4], in assay [7] and in assay [9] was “inactive” throughout. Further, the Potency in assay [2] and in [10] was 37.1 µM (active) throughout.
For `COc1cc(Nc2c(C#N)cnc3cc(OCCCN4CCN(C)CC4)c(OC)cc23)c(Cl)cc1Cl`, the Potency in assay [1] was 23.9 µM (active); in assay [2] it was 1.88 µM (active); in assay [3] it was 2.37 µM (active); in assay [4], 23.9 µM (active); in assay [7] it was 33.5 µM (active); in [9], 11.9 µM (active).
On to `O=c1[nH]ncc2ccccc12`, for which the Potency result in [1], in assay [2], in assay [3], in assay [7] and in assay [9] was “inactive” each time.
In the case of `CC1=C(CC=O)C(C)(C)CCC1`, the Potency entry in assay [1], in assay [4], in assay [7] and in [9] was “inactive” in each case. Further, the Potency was 54.5 µM (active) in assay [2] and 24.3 µM (active) in assay [3].
For the compound `Oc1cc2c(cc1O)[C@H]1c3ccc(O)c(O)c3OC[C@@]1(O)C2`, the Potency result in [1] is “inactive”. Further, the Potency in [2] was 43.8 µM (active); in [10], 22 µM (active); in assay [3] it was 31 µM (active); in [9] it was 61.9 µM (active).
Turning to `CCC1NC(=O)c2cc(S(N)(=O)=O)c(Cl)cc2N1` (configuration not stated), the Potency result in [1], in [2], in assay [3], in assay [4], in assay [7] and in [9] was “inactive” each time.
